FBW7 act: human FBW7 E3 ligase activation, primary screen; Q969H0; AlphaScreen FBW7–phospho-cyclin E peptide binding, activator screen; normalized activity (activation), % at 26.1 µM; 650,000 compounds, 0.13% hits; AID 1259310; in the data active means normalized activity above about 1.9%;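 further: purified mutant Fbw7 with reduced substrate affinity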
MITF primary: blocks human microphthalmia-associated transcription factor. O75030. AlphaScreen MITF homodimerization, bead proximity signal. inhibition, % at 2.6 µM. 650,000 compounds, 0.91% hits; in the data active means inhibition above about 50%;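 further: 0% = vehicle wells with protein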
GPR151 ag: human GPR151 activation. PathHunter beta-arrestin GPR151 cells, luminescence. activation, % at 11.2 µM. 650,000 compounds, 1% hits. AID 1508602; in the data active means activation above about 4.9%;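 further: 0% = median of compound wells and 100% = cells with positive control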
TEAD-YAP block: TEAD-YAP interaction inhibition; HEK-TIYL cells, TEAD-Gal4/YAP UAS-luciferase luminescence; inhibition, % at 9.12 µM; 640,000 compounds, 1.4% hits; AID 1259422; in the data active means inhibition above about 32%;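 further: 0% = median of test compound wells and 100% = reference inhibitor wells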
Numbers without * were called inactive; ! = a repeat was not active. Hits are enriched below; roughly 3.5% of the tested compounds scored in any of these assays.

SMILES	FBW7 act	MITF primary	GPR151 ag	TEAD-YAP block
Oc1c(C(c2ccc(Cl)cc2)N2CCOCC2)ccc2cccnc12 (stereo not drawn)	-0.1	-5.1	-0.4	77.5*
COc1ccc(C(=O)O/N=C(\N)c2ccccn2)cc1OC	0.1	-2.1	-1.3	-64.3
CCC(=O)c1ccccc1OCCN1CCN(C)CC1	0.2	13.4	-0.6	7.2
NC(=O)C1CCCN1c1nc(-c2cccs2)nc2ccccc12 (stereo not drawn)	0.0	-6.9	-0.1	3.1
Cc1ccc2c(c1)-c1c(cnn1CC(=O)Nc1ccc(C)c(F)c1)CO2	0.0	-10.2	-0.1	-5.6
O=C(N/N=C/c1cc(Br)ccc1O)c1cccs1	0.0	31.0	-0.3	39.7*
CC(C)CCNC(=O)Cn1ccc2ccccc2c1=O	0.0	19.6	0.6	-3.0
CCCCP(=Nc1ccccc1)(N(CC)CC)N(CC)CC	0.2	8.4	1.2	92.1*
COc1ccc(NC(=O)COc2ccc(/C=N/n3c(C)nnc3C)cc2OC)cc1	0.1	9.0	0.9	-4.9
CCN(CC)S(=O)(=O)c1cc(C(=O)Nc2cccc(O)c2)ccc1Cl	0.5	8.7	-0.5	73.2*
COc1ccc2[nH]c(=O)c(CN(CCO)C(c3nnnn3C3CCCC3)C(C)C)cc2c1 (stereo not drawn)	-0.2	-9.4	0.0	1.1
CCOCCC(=O)Nc1ccc2c(c1)OCCO2	-0.1	8.1	-2.1	39.1*
CC1CN(c2nc3ccccc3nc2SCC(=O)NCCc2ccccc2)CC(C)O1 (stereo not drawn)	0.0	7.1	0.1	5.6
O=C1CSC(=S)N1c1ccc(F)cc1	0.3	7.7	-0.9	-0.5
COc1ccc(C2=CC(c3cc(OC)c(OC)c(OC)c3)n3ncnc3N2)cc1 (stereo not drawn)	0.1	1.6	-0.1	63.2*
CCOC(=O)/C(C#N)=C/Nc1ccccc1NS(=O)(=O)c1cccc(C(C)=O)c1	0.1	-1.1	1.9	-5.9
Cn1c(=O)[nH]c(=O)c2c1nc(NCCO)n2CCCc1ccccc1	0.1	6.9	-1.2	8.8
CCOc1ccc(/C(O)=C2/C(=O)C(=O)N(Cc3cccnc3)C2c2ccc(C)cc2)cc1C (stereo not drawn)	0.0	-6.8	0.2	-5.5
O=C(N/N=C/c1cccc2ccccc12)c1n[nH]c2c1CCC2	0.0	14.8	-0.7	46.6*
COc1ccc(C(=O)c2cc([N+](=O)[O-])ccc2N2CCOCC2)cc1	-0.1	-6.4	1.2	60.2*
COc1ccc2c(c1)CC(C(=O)Nc1ccc(-c3cn[nH]c3C)cc1OCCN1CCCC1)CO2 (stereo not drawn)	-0.4	-4.7	-0.4	-2.9
CCC(C)OC(=O)C1=C(C)NC2=C(C(=O)CC(c3ccc(Cl)cc3)C2)C1c1cccc(Cl)c1 (stereo not drawn)	1.9*	11.2	1.0	6.2
COc1ccc(-c2cn3cccnc3n2)cc1NC(=O)COc1ccc(Cl)cc1	0.7	18.6	-1.1	-29.2
C/C(=N\NC(=O)c1cc(-c2ccccc2Cl)n[nH]1)c1ccc(O)cc1	0.1	2.2	-1.1	16.8
O=C(Nc1ccc(N2CCCCC2)cc1)c1ncn[nH]1	-0.9	50.5	-7.2	82.1*
SMILES	FBW7 act	MITF primary	GPR151 ag	TEAD-YAP block
CCOC(=O)Cn1cc(/C=C2/C(=O)N(c3cccc(C(=O)O)c3)N=C2C)c2ccccc21	0.1	51.0*	0.7	-2.6
CC(C)Oc1ccc(/C=C/c2ccc3cccc(O)c3n2)cc1	0.1	5.3	-8.7	79.7*
Cc1cnc(Nc2ccc(N3CCOCC3)cc2)nc1NCc1ccccc1	-0.1	30.3	0.9	37.0*
COc1ccc(CCNc2nc(-c3c(C)nn(C)c3C)ncc2C)cc1	0.4	11.3	2.0	2.6
CCOC(=O)c1sc2nc(Cc3ccccc3)nc(NCc3ccccn3)c2c1C	0.1	19.6	-0.4	-7.9
O=C(Nc1ccc2c(c1)CN(C(=O)C#Cc1ccccc1)CC2)C1CCCO1 (stereo not drawn)	-0.1	4.9	0.2	60.6*
C=CCSC(=C(C#N)C#N)c1cc2c([nH]1)CCCC2	-0.5	10.1	-0.6	50.6*
COC(=O)c1ccc(N/C=C/C(=O)c2cccs2)cc1	-0.1	-7.6	-5.3	53.1*
O=C(c1ccc(Cl)cc1)N1CCN(c2nc3ccccc3s2)CC1	0.1	12.6	0.5	-3.4
COc1ccc(NC(=O)NC2(C(=O)NCc3ccncc3)CCCCC2)cc1	0.2	-14.2	0.6	6.3
Cc1c(C(=O)OCC(C)C)[nH]c2c1C(=O)CCC2	0.1	1.9	0.0	-34.8
Cc1cc(=O)c(C(=O)N2CCN(C)CC2)c(CC2CCCC2)n1C	-0.1	-2.6	1.4	-3.4
Oc1cccc2ccc(/C=C/c3ccc4c(c3)OCCO4)nc12	-0.1	-1.7	-9.5	92.0*
O=c1c(-c2cnn(-c3ccccc3)c2)coc2cc(O)ccc12	0.1	-21.7	-2.1	33.0*
COc1ccc(C(=O)Nc2ncc(Cc3ccc(C)cc3)s2)cc1OC	1.1	9.9	-0.8	39.1*

Source: PubChem (The Scripps Research Institute Molecular Screening Center)
